From the supplement of paper PMC10849652
About 8,800 targets were measured; listed, in parts, are those with a hit and a random draw of the rest. About 0.5% of all pairs of compound and target were hits.

Experiments:
Experiment in all cases: log2 fold change, soluble protein after heating vs DMSO (PISA); higher = thermal stabilisation; K562 lysate, 10 uM; active = over 0.2 and 3.5 SD of the protein, either way, in both replicates (recomputed)
[1] = compound: C1=CC=C(C=C1)[C@H](COC2=CC3=C(C=C2)NC(=O)N3)NC(=O)C4=CC=CN(C4=O)CC5=CC(=C(C=C5)F)F
How it was run: (§1)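 Quantification was by TMTpro 16plex LC-MS/MS with equalised channel sums, applied to the supernatant after 21,000xg for 90 min. Samples were crude K562 extract at 1 mg/mL protein in PBS pH 7.4 with 1 mM MgCl2, treated with 10 μM compound for 30 min, heated for 3 min across 48°C-58°C, pooled and brought to 0.5% NP-40 at 4°C. Values are log-two fold changes in thermal stability relative to solvent controls, from duplicates.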

[2] = compound: CC1=C(SC2=C1C(=N[C@H](C3=NN=C(N32)C)CC(=O)N)C4=CC=C(C=C4)Cl)C
How it was run: as §1

[3] = compound: CC1=C2C(=CC=C1)N=C(N(C2=O)C3=CC=CC=C3C)CN4C=NC5=C(N=CN=C54)N
How it was run: as §1

[4] = compound: Cc1sc2c(c1C)C(c1ccc(Cl)cc1)=N[C@@H](CC(=O)OC(C)(C)C)c1nnc(C)n1-2
How it was run: as §1

[5] = compound: c1ccc([C@@H]2C[C@H]2NC2CCNCC2)cc1
How it was run: as §1

Measured: log2 fold change

GART (UniProt P22102)
inactive: [1] -0.04 | [2] 0.047 | [3] 0.011 | [4] 0.057 | [5] 0.042

FPGT (UniProt O14772)
UniProt O14772, sequence (O14772 whole entry, looked up): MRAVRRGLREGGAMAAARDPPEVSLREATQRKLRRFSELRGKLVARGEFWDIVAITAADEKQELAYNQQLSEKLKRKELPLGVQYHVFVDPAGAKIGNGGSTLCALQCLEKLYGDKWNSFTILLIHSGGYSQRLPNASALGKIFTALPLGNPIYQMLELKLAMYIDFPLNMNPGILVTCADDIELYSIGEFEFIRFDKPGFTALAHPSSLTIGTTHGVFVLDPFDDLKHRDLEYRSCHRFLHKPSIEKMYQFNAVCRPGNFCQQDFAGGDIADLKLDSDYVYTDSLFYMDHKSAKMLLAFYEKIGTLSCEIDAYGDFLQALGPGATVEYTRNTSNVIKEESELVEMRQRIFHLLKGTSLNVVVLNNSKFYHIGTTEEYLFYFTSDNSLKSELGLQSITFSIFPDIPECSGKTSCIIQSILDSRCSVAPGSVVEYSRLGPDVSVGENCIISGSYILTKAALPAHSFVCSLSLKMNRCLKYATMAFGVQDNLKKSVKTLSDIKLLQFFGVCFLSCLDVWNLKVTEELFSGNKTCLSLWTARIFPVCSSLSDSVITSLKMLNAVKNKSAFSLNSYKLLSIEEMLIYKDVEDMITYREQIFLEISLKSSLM
inactive: [1] 0.007 | [2] -0.003 | [3] 0.07 | [4] -0.006 | [5] 0.104

G6PD isoform 2 (UniProt P11413)
UniProt P11413, sequence (P11413 whole entry, looked up): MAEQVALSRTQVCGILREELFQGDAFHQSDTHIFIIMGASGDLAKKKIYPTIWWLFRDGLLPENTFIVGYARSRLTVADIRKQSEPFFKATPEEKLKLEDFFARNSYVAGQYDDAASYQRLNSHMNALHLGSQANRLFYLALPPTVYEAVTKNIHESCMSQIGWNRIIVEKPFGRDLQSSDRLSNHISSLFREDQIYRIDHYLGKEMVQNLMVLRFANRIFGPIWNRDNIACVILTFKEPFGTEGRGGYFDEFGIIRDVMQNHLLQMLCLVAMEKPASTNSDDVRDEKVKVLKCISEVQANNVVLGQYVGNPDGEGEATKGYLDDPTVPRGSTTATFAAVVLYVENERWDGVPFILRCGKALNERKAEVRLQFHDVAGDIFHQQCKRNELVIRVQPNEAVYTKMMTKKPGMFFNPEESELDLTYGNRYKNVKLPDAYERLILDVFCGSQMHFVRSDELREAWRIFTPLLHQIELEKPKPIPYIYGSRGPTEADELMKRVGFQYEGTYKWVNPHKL
inactive: [1] 0.023 | [2] -0.002 | [3] 0.011 | [4] 0.053 | [5] 0.075

ERAL1 (UniProt O75616)
UniProt O75616, sequence (O75616 whole entry, looked up): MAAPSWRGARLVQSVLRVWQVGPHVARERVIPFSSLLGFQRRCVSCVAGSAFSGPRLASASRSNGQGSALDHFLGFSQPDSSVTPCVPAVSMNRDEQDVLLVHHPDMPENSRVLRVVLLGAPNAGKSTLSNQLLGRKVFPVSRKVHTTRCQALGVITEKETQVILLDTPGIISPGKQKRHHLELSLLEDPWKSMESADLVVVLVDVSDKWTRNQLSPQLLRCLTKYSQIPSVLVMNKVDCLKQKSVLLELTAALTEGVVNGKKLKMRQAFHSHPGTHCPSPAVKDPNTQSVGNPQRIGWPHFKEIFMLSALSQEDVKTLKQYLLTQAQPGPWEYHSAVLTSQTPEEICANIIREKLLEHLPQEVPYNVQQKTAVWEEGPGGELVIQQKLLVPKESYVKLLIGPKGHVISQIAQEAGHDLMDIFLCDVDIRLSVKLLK
inactive: [1] -0.048 | [2] 0.033 | [3] 0.007 | [4] 0.009 | [5] 0.075

FASTKD2 (UniProt Q9NYY8)
inactive: [1] -0.013 | [2] 0.044 | [3] 0.018 | [4] 0.017 | [5] 0.002

FKBP8 isoform 2 (UniProt Q14318)
UniProt Q14318, sequence (Q14318 whole entry, looked up): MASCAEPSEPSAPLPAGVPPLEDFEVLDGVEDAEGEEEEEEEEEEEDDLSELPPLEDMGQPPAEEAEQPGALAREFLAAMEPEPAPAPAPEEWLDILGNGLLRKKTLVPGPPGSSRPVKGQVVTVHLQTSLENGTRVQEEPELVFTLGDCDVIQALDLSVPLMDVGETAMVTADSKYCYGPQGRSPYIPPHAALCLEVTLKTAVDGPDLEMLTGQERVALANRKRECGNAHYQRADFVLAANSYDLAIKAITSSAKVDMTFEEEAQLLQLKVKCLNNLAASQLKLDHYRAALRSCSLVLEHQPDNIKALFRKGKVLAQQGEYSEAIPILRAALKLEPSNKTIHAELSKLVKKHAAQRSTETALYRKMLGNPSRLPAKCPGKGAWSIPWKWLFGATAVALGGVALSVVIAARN
inactive: [1] -0.061 | [2] 0.012 | [3] -0.023 | [4] -0.084 | [5] 0.043

FADS3 (UniProt Q9Y5Q0)
inactive: [1] 0.021 | [2] 0.018 | [3] -0.227 | [4] -0.06 | [5] -0.115

FOXJ3 (UniProt Q9UPW0)
inactive: [1] 0.004 | [2] -0.072 | [3] 0.013 | [4] -0.021 | [5] -0.026

DUS2 (UniProt Q9NX74)
inactive: [1] 0.037 | [2] 0.018 | [3] -0.018 | [4] 0.055 | [5] 0.116

EAPP (UniProt Q56P03)
inactive: [1] 0.008 | [2] 0.048 | [3] 0.137 | [4] 0.029 | [5] -0.079

ESYT2 (UniProt H7BXI1)
inactive: [1] 0.004 | [2] 0.018 | [3] -0.001 | [4] 0.048 | [5] 0.036

FHOD1 (UniProt Q9Y613)
inactive: [1] -0.041 | [2] 0.006 | [3] 0.043 | [4] 0.029 | [5] 0.027

EIF2B3 (UniProt Q9NR50)
inactive: [1] -0.047 | [2] 0.008 | [3] -0.01 | [4] 0.004 | [5] 0.107

FYB1 isoform 3 (UniProt O15117)
inactive: [1] 0.011 | [2] 0.039 | [3] 0.095 | [4] 0.008 | [5] 0.051

EEF1A1, A0A087WVQ9
inactive: [1] -0.053 | [2] 0.093 | [3] -0.042 | [4] -0.001 | [5] 0.049

FAM53B (UniProt Q14153)
inactive: [1] 0.044 | [2] -0.039 | [3] 0.055 | [4] -0.088 | [5] 0.022

EIF2D (UniProt P41214)
inactive: [1] -0.007 | [2] -0.012 | [3] 0.044 | [4] 0.003 | [5] 0.049

EIF2B4 (UniProt Q9UI10)
inactive: [1] 0.028 | [2] 0.079 | [3] -0.005 | [4] -0.224

GAMT (UniProt Q14353)
inactive: [1] -0.025 | [2] -0.083 | [3] -0.002 | [4] 0.114 | [5] 0.005

DST (UniProt Q03001)
inactive: [1] -0.002 | [2] 0.042 | [3] 0.111 | [4] -0.061 | [5] -0.077

FAU (UniProt E9PR30)
inactive: [1] 0.001 | [2] 0.06 | [3] -0.008 | [4] 0.018 | [5] 0.135

ENGASE (UniProt Q8NFI3)
inactive: [1] 0.042 | [2] 0.017 | [3] 0.038 | [4] 0.017 | [5] -0.023

EXO5 (UniProt Q9H790)
inactive: [1] 0.033 | [2] -0.179

DUS3L (UniProt Q96G46)
inactive: [1] 0.084 | [2] -0.001 | [3] 0.005 | [4] -0.001 | [5] 0.098

GBF1 (UniProt Q92538)
inactive: [1] -0.044 | [2] 0 | [3] 0.005 | [4] 0.016 | [5] 0.011

GALNT2 (UniProt Q10471)
UniProt Q10471, sequence (Q10471 whole entry, looked up): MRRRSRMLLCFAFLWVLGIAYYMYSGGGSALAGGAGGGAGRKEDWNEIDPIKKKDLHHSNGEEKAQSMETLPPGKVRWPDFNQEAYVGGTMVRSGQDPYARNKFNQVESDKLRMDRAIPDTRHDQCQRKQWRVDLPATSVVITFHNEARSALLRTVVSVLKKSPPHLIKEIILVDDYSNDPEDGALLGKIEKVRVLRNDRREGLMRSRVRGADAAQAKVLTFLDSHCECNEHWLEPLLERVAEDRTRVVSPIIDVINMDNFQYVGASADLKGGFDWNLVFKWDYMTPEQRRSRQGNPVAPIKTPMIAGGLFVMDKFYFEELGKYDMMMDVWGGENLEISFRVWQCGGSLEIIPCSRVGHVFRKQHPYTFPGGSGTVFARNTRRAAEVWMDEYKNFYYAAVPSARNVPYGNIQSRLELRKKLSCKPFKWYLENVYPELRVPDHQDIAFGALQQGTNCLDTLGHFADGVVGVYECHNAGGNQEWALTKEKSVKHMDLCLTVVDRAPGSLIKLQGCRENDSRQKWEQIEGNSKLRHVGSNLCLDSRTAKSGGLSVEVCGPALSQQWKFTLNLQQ
inactive: [1] 0.018 | [2] -0.009 | [3] 0.021 | [4] 0.004 | [5] -0.021

EWSR1 isoform 5 (UniProt Q01844)
inactive: [1] 0.047 | [2] -0.024 | [3] -0.012 | [4] 0.053 | [5] 0.002

GAPVD1 (UniProt Q14C86)
inactive: [1] 0.036 | [2] -0.067

EEF1AKMT4 (UniProt P0DPD7)
inactive: [1] -0.061 | [2] 0.027 | [3] -0.036 | [4] 0.017 | [5] -0.063

EHD2 (UniProt Q9NZN4)
inactive: [1] -0.074 | [2] -0.065 | [3] 0.003 | [4] -0.069 | [5] 0.087

FAM120B (UniProt Q96EK7)
inactive: [1] 0.034 | [2] 0.059 | [3] -0.004 | [4] -0.016 | [5] 0.035

EPB41, A0A2R8Y783
inactive: [1] -0.056 | [2] -0.031 | [3] 0.142 | [4] -0.131 | [5] 0.033

DTL (UniProt Q9NZJ0)
inactive: [1] 0.033 | [2] 0.038 | [3] 0.089 | [4] -0.032 | [5] -0.01

ETHE1 (UniProt O95571)
UniProt O95571, sequence (O95571 whole entry, looked up): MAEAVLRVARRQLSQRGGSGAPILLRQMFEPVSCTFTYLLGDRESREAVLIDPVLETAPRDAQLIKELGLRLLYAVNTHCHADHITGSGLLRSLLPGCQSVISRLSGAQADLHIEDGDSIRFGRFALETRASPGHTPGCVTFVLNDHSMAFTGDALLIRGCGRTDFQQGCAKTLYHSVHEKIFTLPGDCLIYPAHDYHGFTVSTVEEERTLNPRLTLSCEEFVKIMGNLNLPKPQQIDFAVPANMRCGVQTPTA
inactive: [1] 0.008 | [2] 0.003 | [3] 0.008 | [4] 0.048 | [5] -0.147

FANCI (UniProt Q9NVI1)
inactive: [1] -0.051 | [2] -0.009 | [3] 0.029 | [4] 0.015 | [5] 0.088

FDFT1 (UniProt P37268)
UniProt P37268, sequence (P37268 whole entry, looked up): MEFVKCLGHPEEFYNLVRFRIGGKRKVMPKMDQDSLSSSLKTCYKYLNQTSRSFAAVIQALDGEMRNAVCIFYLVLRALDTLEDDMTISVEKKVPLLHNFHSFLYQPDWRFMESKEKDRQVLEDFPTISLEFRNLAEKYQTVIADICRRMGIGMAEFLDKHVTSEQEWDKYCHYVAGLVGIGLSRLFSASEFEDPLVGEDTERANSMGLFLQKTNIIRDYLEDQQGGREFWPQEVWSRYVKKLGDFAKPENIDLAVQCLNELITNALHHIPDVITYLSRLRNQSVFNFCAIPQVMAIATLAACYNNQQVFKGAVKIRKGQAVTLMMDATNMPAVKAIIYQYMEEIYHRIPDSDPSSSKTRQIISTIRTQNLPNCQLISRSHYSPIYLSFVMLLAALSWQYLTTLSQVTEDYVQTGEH
inactive: [1] -0.045 | [3] 0 | [4] 0.107 | [5] -0.047
active: [2] 0.268

ERI1 (UniProt Q8IV48)
inactive: [1] 0.071 | [2] -0.061 | [3] -0.022 | [4] -0.015 | [5] 0.056

FAM98A (UniProt Q8NCA5)
inactive: [1] 0.017 | [2] 0.002 | [3] -0.048 | [4] 0.016 | [5] 0.02

EP400 isoform 5 (UniProt Q96L91)
inactive: [1] -0.008 | [2] 0.024 | [3] -0.014 | [4] 0.06 | [5] 0.016

DSTN (UniProt P60981)
UniProt P60981, sequence (P60981 whole entry, looked up): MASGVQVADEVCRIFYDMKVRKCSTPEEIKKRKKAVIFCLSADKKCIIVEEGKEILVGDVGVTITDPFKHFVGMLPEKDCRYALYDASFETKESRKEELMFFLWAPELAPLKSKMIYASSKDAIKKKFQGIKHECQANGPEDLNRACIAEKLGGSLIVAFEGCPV
inactive: [1] 0.043 | [2] -0.051 | [3] -0.016 | [4] 0.018 | [5] -0.06

GCN1 (UniProt Q92616)
inactive: [1] -0.046 | [2] 0.003 | [3] 0.019 | [4] 0.035 | [5] 0.063

GCLM (UniProt P48507)
inactive: [1] 0.01 | [2] -0.041 | [3] 0.02 | [4] 0.008 | [5] 0.006

ENO2 (UniProt P09104)
inactive: [1] 0.019 | [2] -0.122 | [3] 0.037 | [4] -0.009 | [5] -0.153

EEF1A1P5 (UniProt Q5VTE0)
inactive: [1] 0.006 | [2] 0.011 | [3] 0.004 | [4] -0.067 | [5] -0.036

FTL (UniProt P02792)
inactive: [1] -0.067 | [2] 0.127 | [3] -0.034 | [4] -0.03 | [5] -0.031

EEFSEC (UniProt P57772)
inactive: [1] -0.033 | [2] -0.003 | [3] 0.009 | [4] -0.003 | [5] 0.015

EXOC2 (UniProt Q96KP1)
inactive: [1] -0.01 | [2] -0.018 | [3] -0.013 | [4] -0.019 | [5] 0.063

EIF2B4 isoform 2 (UniProt Q9UI10)
inactive: [1] -0.026 | [2] 0.04 | [3] 0.037 | [4] -0.007 | [5] 0.042

ENY2 (UniProt Q9NPA8)
UniProt Q9NPA8, sequence (Q9NPA8 whole entry, looked up): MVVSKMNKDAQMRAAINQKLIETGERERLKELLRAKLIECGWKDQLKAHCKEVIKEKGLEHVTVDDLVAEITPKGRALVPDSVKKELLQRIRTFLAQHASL
inactive: [1] 0.033 | [2] -0.001 | [3] -0.162 | [4] 0.117 | [5] 0.386

EFCAB14 (UniProt O75071)
inactive: [1] 0.099 | [2] -0.074 | [3] 0.088 | [4] -0.014 | [5] 0.013

GAPVD1 isoform 6 (UniProt Q14C86)
inactive: [1] -0.013 | [2] 0.002 | [3] 0.002 | [4] -0.011 | [5] 0.063

ECI2 (UniProt O75521)
inactive: [1] 0.019 | [2] -0.005 | [3] 0.014 | [4] -0.009 | [5] -0.045

EBP (UniProt Q15125)
inactive: [1] -0.011 | [2] -0.061 | [3] 0.022 | [4] 0.09 | [5] -0.141

EDC4 (UniProt Q6P2E9)
UniProt Q6P2E9, sequence (Q6P2E9 whole entry, looked up): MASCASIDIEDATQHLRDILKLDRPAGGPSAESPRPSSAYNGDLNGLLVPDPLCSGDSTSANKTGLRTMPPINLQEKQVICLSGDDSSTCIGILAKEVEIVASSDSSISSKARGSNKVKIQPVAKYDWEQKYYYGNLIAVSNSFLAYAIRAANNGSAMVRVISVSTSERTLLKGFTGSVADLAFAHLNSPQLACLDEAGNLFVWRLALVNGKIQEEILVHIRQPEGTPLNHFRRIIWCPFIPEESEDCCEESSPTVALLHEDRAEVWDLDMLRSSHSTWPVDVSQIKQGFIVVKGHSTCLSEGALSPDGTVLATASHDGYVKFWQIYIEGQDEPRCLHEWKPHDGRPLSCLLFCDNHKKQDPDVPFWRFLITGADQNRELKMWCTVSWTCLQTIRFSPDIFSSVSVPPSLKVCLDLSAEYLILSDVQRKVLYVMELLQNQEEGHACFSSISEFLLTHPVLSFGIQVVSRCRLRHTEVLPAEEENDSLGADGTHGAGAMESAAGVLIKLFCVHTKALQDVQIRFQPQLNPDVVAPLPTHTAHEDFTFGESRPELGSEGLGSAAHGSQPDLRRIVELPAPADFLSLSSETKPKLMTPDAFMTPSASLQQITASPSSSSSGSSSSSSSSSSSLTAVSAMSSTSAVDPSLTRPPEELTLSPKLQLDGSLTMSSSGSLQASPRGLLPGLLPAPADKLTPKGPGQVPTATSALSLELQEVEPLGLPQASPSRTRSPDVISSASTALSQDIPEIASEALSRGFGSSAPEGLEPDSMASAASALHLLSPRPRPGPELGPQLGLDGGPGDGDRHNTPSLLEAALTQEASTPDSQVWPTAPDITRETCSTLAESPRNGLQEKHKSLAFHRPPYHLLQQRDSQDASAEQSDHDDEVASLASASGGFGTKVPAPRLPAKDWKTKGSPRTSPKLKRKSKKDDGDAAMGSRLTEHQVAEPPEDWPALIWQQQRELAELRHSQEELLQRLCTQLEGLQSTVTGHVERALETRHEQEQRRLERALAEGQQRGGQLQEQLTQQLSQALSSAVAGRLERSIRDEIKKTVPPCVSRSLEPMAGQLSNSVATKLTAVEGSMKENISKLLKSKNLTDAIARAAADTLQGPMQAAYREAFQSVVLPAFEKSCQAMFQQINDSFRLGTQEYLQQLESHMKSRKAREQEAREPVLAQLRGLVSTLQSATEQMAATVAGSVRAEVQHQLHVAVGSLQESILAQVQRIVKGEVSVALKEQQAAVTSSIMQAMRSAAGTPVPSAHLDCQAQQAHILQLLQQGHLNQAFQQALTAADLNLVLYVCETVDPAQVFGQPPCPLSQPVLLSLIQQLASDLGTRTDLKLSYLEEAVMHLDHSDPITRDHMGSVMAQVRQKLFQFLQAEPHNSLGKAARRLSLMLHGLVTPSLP
inactive: [1] -0.026 | [2] 0.005 | [3] 0.027 | [4] 0.008 | [5] 0.011
